# From PubChem BioAssay
# EP2 modulator – EP2 receptor modulators, cAMP readout, primary screen, cell-based, HTRF cAMP, PGE2 stimulation; 0.83% of 260,000 active; induction, % at 25 µM; Prostaglandin E2 receptor EP2 subtype (Homo sapiens), P43116; EP2-expressing cells, cAMP HTRF FRET, PGE2 co-stimulation;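 active = compounds whose cAMP rise, as percent of the full-agonist control response, exceeds 60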;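 note: rat C6 glioma line stably carrying human EP2 under a CMV promoter; the protocol text gives 20 µM as final concentration; 100% = response of wells given 1 µM PGE2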
# Target sequence (P43116 whole entry, looked up): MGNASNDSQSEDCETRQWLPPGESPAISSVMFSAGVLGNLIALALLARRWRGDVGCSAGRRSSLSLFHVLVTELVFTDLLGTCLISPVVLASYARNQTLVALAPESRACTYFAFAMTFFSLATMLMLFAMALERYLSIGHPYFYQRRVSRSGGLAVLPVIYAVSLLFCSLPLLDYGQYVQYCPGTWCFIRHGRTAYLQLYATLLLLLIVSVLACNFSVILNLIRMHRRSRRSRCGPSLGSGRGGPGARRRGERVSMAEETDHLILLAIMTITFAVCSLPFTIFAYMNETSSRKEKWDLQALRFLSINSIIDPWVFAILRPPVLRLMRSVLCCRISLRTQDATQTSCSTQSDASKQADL
# S1P3 antag – S1P3 receptor antagonists, primary screen, cell-based; inhibition, % at 4.98 µM; AID 485, 2006; CHO S1P3 NFAT-BLA reporter, FRET fluorescence, antagonist mode; 0.27% of 170,000 active;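 active = inhibition above the plate cutoff, the mean inhibition of test wells on that plate plus 3 SD, cut at about 28% in these data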;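 note: cells challenged with S1P at its EC80 of 0.8 µM; blue over green emission ratio from cleaved BLA substrate after 4 h stimulation; 0% = S1P-stimulated wells and 100% = unstimulated DMSO-only wells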
# PGE2 EP2 inh – human EP2 receptor antagonists, primary screen, TR-FRET cAMP, C6 glioma cells; C6 glioma cells expressing human EP2; cells stimulated with saturating PGE2; Prostaglandin E2 receptor EP2 subtype (Homo sapiens), P43116; 0.52% of 260,000 active; inhibition, % at 25 µM;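 active = percent inhibition above 40 after rounding to a whole number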;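 note: rat C6 glioma host cells with rolipram phosphodiesterase inhibitor present; the protocol text gives 20 µM as final concentration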
# S1P4 agonist – S1P4 receptor agonists, primary screen, cell-based. Sphingosine 1-phosphate receptor 4 (Homo sapiens), O95977. S1P4-expressing cell line, agonist reporter assay. activation, % at 4.98 µM. 0.35% of 220,000 active. AID 1509, 2009; in the data active = activation above about 11%;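 note: 0% = DMSO vehicle and 100% = reference agonist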
# S1P4 antag – S1P4 receptor antagonists, primary screen, cell-based | Sphingosine 1-phosphate receptor 4 (Homo sapiens), O95977 | inhibition, % at 4.98 µM | S1P4-expressing cells, antagonist mode, reporter read-out | 0.26% of 220,000 active; in the data active = inhibition above about 29%;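 note: 0% = wells stimulated with agonist and 100% = vehicle wells without agonist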
# * marks the source's active call; other numbers are inactive results; . = no result shown; ! = repeats disagree. A selection: hits, their analogues and other compounds. The true share with any hit is near 2%.
SMILES,EP2 modulator,S1P3 antag,PGE2 EP2 inh,S1P4 agonist,S1P4 antag
CCOC(=O)CSc1nc2c(C)cccc2cc1CC,72.7*,.,9.8,.,.
CN(C)c1nc(SCc2ccccc2)nc(N2CCOCC2)n1,25.7,.,8.6,-1.6,-9.2
COc1ccccc1C(c1nnnn1C(C)(C)C)N1CCCc2ccccc21 (centres undefined),67.5*!,.,10.2,-4.7,-16.0
O=C1c2ccccc2C(Nc2cccc(C(F)(F)F)c2)N1Cc1ccco1 (centres undefined),60.7*,-4.5,20.6,0.7,-22.0
Cc1ccc2[nH]c(=O)c(CN(Cc3cccs3)Cc3nnnn3C3CCCC3)cc2c1,75.1*,.,14.9,.,.
COc1cccc(NC(=O)c2ccc3c(c2)N(CC(=O)Nc2ccccc2)C(=O)C(C)(C)O3)c1,0.2,.,15.2,.,.
CCC(=O)OCc1c(C(F)(F)F)nn(C)c1Sc1ccc(F)cc1,47.6,.,4.4,11.0*,-2.1
Cc1cc(/C=N/n2cnnc2)c(C)n1-c1ccc(OCc2ccccc2F)cc1,-19.6,67.8*,22.1,2.5,-17.1
Cc1c(Cl)sn(-c2ccc(Cl)cc2)c1=O,-59.2,-5.2,117.1*,0.7,23.8
CC(=O)c1ccc(N(C(=O)Cc2cccs2)C(C(=O)NC2CCCC2)c2cccs2)cc1 (centres undefined),29.3,.,6.1,.,.
CCOC(=O)NC(=O)/C(N=Nc1cc(C)cc(C)c1)=C(\C)O,34.0,-6.0,4.0,-2.1,-9.4
Cc1ccc(C2(C(=O)N[C@H](Cn3nc(-c4cccs4)ccc3=O)C(C)C)CC2)cc1,75.6*,.,5.2,.,.
CC(=O)c1ccc(NC(=O)CN2CCC(n3nnc4cc(C(F)(F)F)ccc43)CC2)cc1,-55.9,.,13.6,.,.
COc1cccc(-c2nc(CS(=O)(=O)CC(=O)NCc3ccccc3)c(C)o2)c1,1.4,-32.0,.,-0.4,18.0
CCCc1ccc(Oc2cn[nH]c2-c2ccc(O)c(C)c2O)cc1,-16.8,-0.1,53.0*,0.5,-1.4
Cc1ccc2oc(C(=O)N3C4CCC3CC(c3ccc(F)cc3)C4)cc(=O)c2c1 (centres undefined),-65.6,.,.,.,.
O=C(NC1CC1)C1=C[C@H](c2csc3ccccc23)C[C@H](OCc2ccc(CO)cc2)O1,-2.0,.,8.7,.,.
Cc1csc(NC(=O)c2sc3nc(-c4cccs4)ccc3c2N)n1,-48.5,43.8,63.7*,2.8,-8.9
COc1cc2[nH]c(=O)c(C(=O)Nc3ncccc3C)c(O)c2cc1OC,-11.7,.,4.0,.,.
CCOC(=O)c1nc(NNC(C)=O)sc1C,4.8,-29.7,3.0,-1.2,-2.3
CC(=O)N1CCN(C(=O)CN2C(=O)N3CCN=C3c3ccccc32)CC1,-28.2,.,8.3,.,.
Cc1ccc(S(=O)(=O)Oc2ccccc2/C=N/O)cc1,2.8,-2.3,7.2,1.0,-4.9
CCc1ccc2[nH]c(=O)c(CN(Cc3ccco3)Cc3nnnn3Cc3ccccc3)cc2c1,-22.4,.,4.5,.,.
COc1ccc(NC(=O)COC(=O)c2ccccn2)cc1,-21.9,.,13.7,.,.
CCn1c(SCC(=O)Nc2cc(OC)cc(OC)c2)nnc1-c1ccco1,-30.4,.,20.2,.,.
SMILES,EP2 modulator,S1P3 antag,PGE2 EP2 inh,S1P4 agonist,S1P4 antag
COC(=O)CNC(=O)C(Cc1c[nH]c2ccccc12)NC(C)=O (centres undefined),-3.3,.,13.9,.,.
CCN(CC)Cc1c(O)c(Cl)cc2c(C)cc(=O)oc12,0.9,-20.3,1.6,6.0,-1.7
COc1ccc(-n2c(SCC(=O)Nc3ccc(C)c(Cl)c3)nnc2-c2cccnc2)cc1,0.7,.,17.1,.,.
COc1cc(N=c2ssnc2Cl)cc(OC)c1,-5.9,7.5,94.8*,2.1,-11.4
Clc1ccc(CN2CCCN(Cc3ccc(Cl)cc3)C2c2cc3ccccc3c3ccccc23)cc1,12.3,.,51.1*,.,.
c1ccc(CCNc2ccnc3cc4ccccc4cc23)cc1,-83.2,-12.7,57.5*,6.1,8.9
COc1ccc2[nH]c(=O)c(CN(Cc3cccs3)S(=O)(=O)c3ccc(C(C)=O)cc3)cc2c1,-99.2,.,66.3*,.,.
O=C(NCCc1nc(-c2ccc(Cl)cc2)n[nH]1)C1(c2ccccc2)CC1,-51.5,.,4.1,.,.
Cc1cc(C)cc(NS(=O)(=O)c2ccc(NC(=S)NC(=O)c3cccs3)cc2)c1,-86.9,-5.5,41.9*,1.2,-4.5
CC(C)(C)n1nnnc1C(c1cccc(C#N)c1)N1CCCc2ccccc21 (centres undefined),31.4,-15.9,103.2*!,-1.0,-12.8
CC(=O)c1cccc2c(O)c(C3=Nc4ccccc4C3=O)[nH]c12,-58.1,.,47.4*,-1.0,5.8
CC(=O)CSc1nc(C2CC2)cc(C(F)(F)F)c1C#N,86.4*,.,18.6,.,.
Nc1ccc(N=Nc2ccc(-c3ccc(O)cc3)cc2)c2ccc(S(=O)(=O)O)cc12,-21.7,.,49.1*,.,.
CC1CCC(C(C)C)C(OC(=O)COC(=O)c2ccc(N)cc2)C1 (centres undefined),32.1,-12.5,10.4,0.9,17.4
C#CC(=O)N(c1cccc(OC)c1)C(C(=O)NC1CCCC1)c1cccs1 (centres undefined),-59.5,.,11.7,1.3,30.3*
CCOC(=O)CSc1ccc(C(=O)Nc2ccc(Cl)cc2)cn1,-46.9,-13.6,41.0*,0.9,-8.3
O=C(O)[C@H](Cc1ccc(O)c([N+](=O)[O-])c1)N1C(=O)c2ccccc2C1=O,10.3,.,50.7*,.,.
CCCCc1n[nH]c(=S)n1Cc1ccccc1,19.1,8.7,11.0,-0.5,-9.3
CCOC(=O)C1=C(c2ccccc2)NC(SCC(=O)NC2CCCCC2)=C(C#N)C1c1ccco1 (centres undefined),27.1,12.0,71.4*,0.4,-14.9
Cc1ccc(C)c(NC(=O)CSc2ncnc3sc(C)c(C)c23)c1,9.2,.,13.5,.,.
CCN(CC)c1ccc(/C=c2/sc3nnc(-c4ccccc4C)n3c2=O)cc1,11.5,.,48.1*,-2.4,-3.2
Cc1noc(-c2ccccc2OC(=O)c2ccccc2)n1,64.1*,-11.2,5.8,-0.5,-13.6
Cc1onc(-c2ccncc2)c1C(=O)NCc1noc(-c2ccccc2)n1,-44.5,.,6.2,.,.
COc1cccc2[nH]c3c(N4CCC(C(N)=O)CC4)ncnc3c12,33.5,14.8,22.3,0.7,-1.2
C[c-]1[c-](C)[c-](C)[c-](C)[c-]1C.[Fe].c1cc2nccc(N3CCCC3)[c-]2c1 (centres undefined),-3.0,.,55.1*!,.,.
Cn1c(=O)c2[nH]c([C@@H]3CC(=O)C[C@H](c4nc5c([nH]4)c(=O)n(C)c(=O)n5C)N3)nc2n(C)c1=O,17.6,.,45.8*,.,.
Cc1ccc(S(=O)(=O)O[C@H]2C[C@@H](C(C)(C)C)CC[C@@H]2c2ccccc2)cc1,31.9,.,43.4*,.,.
COc1ccc(-c2ccccc2)cc1NS(=O)(=O)c1ccc2c(c1)CCC(=O)N2,-100.1,.,7.8,.,.
CCNc1nc(SCc2ccccc2)nc(N2CCOCC2)n1,63.0*,9.9,7.1,0.0,-9.1
O=S(=O)(Nc1nnc(-c2ccccc2)s1)c1ccc(Cl)cc1,12.6,25.8,8.1,0.4,-3.4
